Results: PubChem BioAssay AID493056 (National Center for Advancing Translational Sciences (NCATS), 2011)
Several values for one entry are separate records, joined by “and”; a condition that tells them apart may be missing. Identical values can stand only once. The campaign covered roughly 360,000 compounds. About 2,400 (0.67%) were called active. Cut-off read from the data, not from the text of the source: active = enhancement above about 30%; inactive = the rest. The list comes from a sample in which actives are over-represented; it also holds similar structures and randomly drawn compounds. Some compounds were tested as several samples or in several runs, with calls that do not always agree.

These compounds were tested against Thyrotropin-releasing hormone receptor (Homo sapiens) (UniProt P34981) (assay: qHTS for Small Molecule Agonists and Allosteric Enhancers of Human TRH Receptor: Primary Screen for Enhancers). Details: TRHR cells, fluo-8 calcium fluorescence, EC20 TRH enhancement; at 2 µM; stronger effect = higher value.
Outline: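 Enhancer read-out: after compound pinning and an initial kinetic agonist-mode read, an EC20 of TRH (10 nM final) was injected and fluo-8 calcium signal (Ex 480/Em 530) followed at 1 s/cycle for 100 cycles in TRHR-expressing cells.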
Note: 0% is about no effect.

Thyrotropin-releasing hormone receptor (Homo sapiens), sequence (P34981 whole entry, looked up): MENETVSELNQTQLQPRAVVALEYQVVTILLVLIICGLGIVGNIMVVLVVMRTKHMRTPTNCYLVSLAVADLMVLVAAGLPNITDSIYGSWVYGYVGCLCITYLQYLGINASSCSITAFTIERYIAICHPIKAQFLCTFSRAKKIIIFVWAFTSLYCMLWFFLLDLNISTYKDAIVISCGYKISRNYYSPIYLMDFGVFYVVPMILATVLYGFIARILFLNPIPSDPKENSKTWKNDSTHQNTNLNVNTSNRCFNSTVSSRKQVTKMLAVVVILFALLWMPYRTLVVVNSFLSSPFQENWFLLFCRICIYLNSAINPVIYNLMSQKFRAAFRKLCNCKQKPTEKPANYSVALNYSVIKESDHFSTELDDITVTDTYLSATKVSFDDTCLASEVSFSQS

SMILES	enhancement
COc1ccccc1C(=O)NCc1nnc(SC(C)C(=O)Nc2nccs2)n1C (stereo not drawn)	-2.08% (inactive)
Cn1c(=O)c2c(SCC(=O)NCC3CCCO3)nc(-c3ccccc3F)nc2n(C)c1=O (stereo not drawn)	-1.86% (inactive)
CCc1nc2ccccc2c(C(=O)OC2CCCCC2=O)c1C (stereo not drawn)	-2.51% (inactive)
Cc1cc(C)c(NC(=O)CCc2c(C)nc3c(c(C)nn3C(C)(C)C)c2C)c(C)c1	31% (active)
COc1ccc2nc(SCC(=O)Nc3c(C)cc(C)cc3C)[nH]c2c1	0.227% (inactive)
O=C(C1CCN(C2CCN(Cc3ccc4cc(F)ccc4n3)CC2)CC1)N1CCCC1	-6.35% (inactive)
CCCNC(=O)c1ccc(N2CCC3(CC2)CC(c2ccc(Cl)cc2)=NO3)c([N+](=O)[O-])c1	0.894% (inactive)
Cc1ccc(N(C(=O)CNC(=O)c2ccco2)C(C(=O)NC2CCCC2)c2ccncc2)cc1 (stereo not drawn)	0.937% (inactive)
CC12CCC(C(=O)N3CCN(c4ncccn4)CC3)(c3nc4ccccc4nc31)C2(C)C (stereo not drawn)	-2.73% (inactive)
CC(Sc1nnc(CNC(=O)c2ccccc2F)n1C)C(=O)Nc1nccs1 (stereo not drawn)	-1.71% (inactive)
Cc1cc2nc(-c3ccc(NC(=O)c4cc5ccccc5o4)cc3)oc2cc1C	-7.25% (inactive)
O=C(Nc1ccccc1)c1cccnc1Nc1ccccc1	47.9% (active)
CCOc1ccc(N(CC)C(=O)c2cc3c(=O)oc4ccccc4c3s2)cc1	-1.26% (inactive)
Cc1nnc(SCC(=O)Nc2cccc(N)c2)n1-c1ccccc1	3.5% (inactive)
CCC(CC)c1nnc(NC(=O)C2=COCCO2)s1	36.4% (active)
CCOc1ccc(CCNC(=O)c2ccc3c(c2)sc2nc(-c4ccc(F)cc4)cn23)cc1OCC	0.915% (inactive)
Cc1ccc(Cl)c(OCC(=O)NN2CCN(C)CC2)c1	1.82% (inactive)
Cc1ccc(N2CCN(S(=O)(=O)c3ccc(F)cc3)CC2)c(C)c1	32% (active)
CCN(CC)c1ccc(C2C(C(N)=O)=C(C)Nc3nc(SCc4ccccc4)nn32)cc1 (stereo not drawn)	3.72% (inactive)
COc1ccc(S(=O)(=O)c2cn(C)c3cc(N4CCCCC4)c(F)cc3c2=O)cc1	7.82% (inactive)

SMILES	enhancement
Cc1ccc(Cn2c(CCCNC(=O)C3CCCCC3)nc3ccccc32)cc1	-17% (inactive)
Cn1c(C(=O)N2CCCC(C(=O)NCc3ccccc3)C2)cc2sccc21 (stereo not drawn)	4.18% (inactive)
COc1ccc(CCNC(=O)CCc2ccccc2O)cc1OC	-5.5% (inactive)
COc1ccccc1C(=O)Nc1c(C(=O)Nc2ccc(C)cc2)oc2ccccc12	1.48% (inactive)
O=C(COC(=O)C12CC3CC(CC(C3)C1)C2)NCc1ccco1	-2.58% (inactive) and 33.9% (active)
CCCCN(C(=O)C(CCSC)N1C(=O)c2ccccc2C1=O)c1c(N)n(CCC)c(=O)[nH]c1=O (stereo not drawn)	-0.146% (inactive)
S=C(Nc1ccc(Br)cc1Cl)NC1CCN(Cc2ccccc2)CC1	1.92% (inactive)
CCOc1ccc(-n2c(SCC(=O)NCc3ccccc3)nc3n[nH]c(C)c3c2=N)cc1	-5.76% (inactive)
CC(NC(=O)c1ccc(N2CCNCC2)c([N+](=O)[O-])c1)C12CC3CC(CC(C3)C1)C2 (stereo not drawn)	31.1% (active)
CCc1nn(CC(=O)N2CCN(c3cccc(C(F)(F)F)c3)CC2)c(=O)c2cc3occc3n12	6.05% (inactive)
Cc1ccc(C(=O)Nc2cc3c(cc2N2CCCC2)n(C)c(=O)c(=O)n3C)cc1	32.4% (active)
Cc1ccc2nc(CN3CCN(S(=O)(=O)c4ccc(C)c(C)c4)CC3)oc2c1	0.582% (inactive)
Cc1ccc(NC2=C(c3ccc(C(F)(F)F)cc3)C(=O)c3ccccc32)cc1F	-15.7% (inactive)
O=[S+]([O-])(c1ccc(OC(F)(F)F)cc1)N1CCN([S+](=O)([O-])c2ccc3c(c2)OCCO3)CC1	-5.08% (inactive)
COc1cccc(CC2(CO)CCN(Cc3cnc(-c4cccc(C)c4)nc3)CC2)c1	1.96% (inactive)
CN(CC(=O)Nc1ccccc1C(F)(F)F)C(=O)Cc1ccccc1F	1.5% (inactive)
CN(C)S(=O)(=O)c1cccc(NC(=S)NCc2ccc3c(c2)OCO3)c1	34% (active)
COc1cc(Cl)c(NC(=O)C(NS(=O)(=O)c2cccs2)C(C)C)c(OC)c1 (stereo not drawn)	8.88% (inactive)
CCCc1cc(=O)[nH]c(SCC(=O)N2C(C)CCCC2C)n1 (stereo not drawn)	6.92% (inactive)
CC1COc2ccccc2N1C(=O)c1cccnc1Cl (stereo not drawn)	30.7% (active)

SMILES	enhancement
O=C(CC1CCCCC1)NCc1ccco1	14.2% (inactive)
CCOC(=O)c1ccc(-n2c(CCC(=O)O)ccc2-c2ccccc2)cc1	-12.3% (inactive) and 10.9% (inactive)
CCc1cc2c(cc3c(=O)n(CC(=O)N4CCN(c5cc(Cl)ccc5C)CC4)nc(CC)n32)s1	-2.18% (inactive)
O=C(NCc1ccccc1Cl)c1cccn1-c1nnc(N2CCCCC2)s1	-0.339% (inactive)
Cc1ccc(C)c(NC(=O)C2CCCN(S(=O)(=O)c3cn(C)cn3)C2)c1 (stereo not drawn)	12.8% (inactive)
CCc1ccc(S(=O)(=O)N/N=C\c2ccc([N+](=O)[O-])o2)cc1	49.5% (active)
O=C(COC(=O)c1ccccc1Br)Nc1nnc(-c2ccccc2)o1	32.2% (active)
COc1ccc(CNC(=O)C2=Cc3cccc(OC)c3OC2)cc1OC	-3.7% (inactive)
Oc1ccc(Cl)cc1C1C=C(c2ccc3c(c2)OCO3)NC(c2c(F)cccc2Cl)N1 (stereo not drawn)	-2.95% (inactive)
CC(NC(=O)COc1ccccc1)C(=O)NC1=NCCS1 (stereo not drawn)	1.42% (inactive)
Cc1c(C(=O)Nc2cccc(Cl)c2)oc2ccc(S(=O)(=O)N3CCOCC3)cc12	-6.24% (inactive)
COc1c(Cl)cc(C(=O)N(Cc2ccccc2F)C2CCS(=O)(=O)C2)cc1Cl (stereo not drawn)	34% (active)
COc1ccc(-c2c3c(=O)n(C)c(=O)n(C)c3c3c(C)nc4ccccc4n23)cc1	-1.08% (inactive)
COc1ccc(CCNC(=O)C(=O)NCC(c2ccco2)S(=O)(=O)c2cccs2)cc1OC (stereo not drawn)	-2.44% (inactive)
O=C(CSc1cn(CC(=O)N2CCOCC2)c2ccccc12)Nc1ccccc1	-5.59% (inactive)
COc1ccc(NC(=O)CSc2ncnc3[nH]ncc23)cc1	3.87% (inactive)
CCCn1c2ccccc2c2cnn(CC(=O)NCC3CCN(Cc4ccc(C)cc4)CC3)c(=O)c21	1.43% (inactive)
COCC(C)NS(=O)(=O)c1ccc(N2CCCCS2(=O)=O)cc1 (stereo not drawn)	6.76% (inactive)
